Screening data from PubChem.
Rows were chosen to be rich in hits. Some 19% of all compounds tested hit in one or more screens of this group.
Cycloheximide cs: counter-screen hit for Shiga toxin inhibitors, cycloheximide; 300,000 compounds, 12% hits; cell reporter, cycloheximide protein synthesis inhibition counterscreen; max response, %; AID 2314; in the data active means max response mostly above about 13%, no sharp cut-off; inactive means mostly below about 14%; further: read at 38.3 µM for the half of the compounds with a filed dose; 0% is about no effect
Pf growth 96h: P. falciparum growth inhibition at 96 hour, primary screen for plastid delayed-death inhibitors. P. falciparum luciferase reporter growth, 96 h. Potency, µM (doses to about 28.7 µM), inactives show at the top dose activity change, negative = inhibition, most hits filed as inhibitors. 320,000 compounds, 6.9% hits; further: potency means the concentration at half of the fitted maximal effect; on the % scale 0 is the no-effect control and ±100 the full control effect
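Two parasite generations (96 h, 37 C, 5% CO2) of compound exposure in infected erythrocytes (0.05% parasitemia, 2% hematocrit). Luciferase-reporter P. falciparum; decreased luminescence indicates inhibited growth, aimed at apicoplast-acting delayed death.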
Shiga inhibitor: blocks Shiga toxin action in Vero cells; Vero cells, Shiga toxin protein synthesis inhibition reporter; inhibition, % at 38.7 µM; 290,000 compounds, 9.2% hits; AID 2315; in the data active means inhibition mostly above about 28%, no sharp cut-off; inactive means mostly below about 43%; further: 0% is about no effect
Pf growth 48h: inhibits P. falciparum growth in the first generation, 48 h. P. falciparum luciferase growth in erythrocytes, 48 h. 310,000 compounds, 5.9% hits. Potency, µM (series often up to 28.7 µM), without a hit: at the top dose activity change, negative = inhibition, hits mostly inhibitors; further: potency means the concentration at half of the fitted maximal effect; on the % scale 0 is the no-effect control and ±100 the full control effect
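Read-out is firefly luciferase luminescence from an integrated reporter in P. falciparum, so falling signal marks reduced parasite growth. Infected erythrocytes were at 2% hematocrit and 0.1% parasitemia (final) in Albumax-supplemented RPMI 1640.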
SARS PLpro yeast: inhibitors of SARS-CoV papain-like protease in yeast; S. cerevisiae expressing SARS-CoV PLpro, growth rescue; 330,000 compounds, 0.19% hits; AID 485353; Potency, µM (doses to about 32.9 µM), for the others: at the highest dose activity, positive = growth rescue, actives largely listed as activators; calls by dose curve; further: potency means the concentration at half of the fitted maximal effect; 0% is about no effect; nearly all actives have a fitted effect of over 55% in size
AMA1 RON2 block: disrupts binding of P. falciparum AMA1 to RON2. AlphaScreen AMA1-biotinylated RON2 peptide binding. Potency, µM (series often up to 58.2 µM), for the others: at the highest dose activity change, negative = inhibition, most hits filed as inhibitors. 360,000 compounds, 0.2% hits;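 further: potency means the concentration at half of the fitted maximal effect; 0% = vehicle wells and -100% = peptide control; nearly all actives have a fitted effect of over 45% in size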
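AMA1 (3D7) with his tag at 25 nM final met compounds first, then biotinylated RON2 peptide at 25 nM; detection used donor plus acceptor beads, 10 µg/mL apiece, read by AlphaScreen after 30 min at room temperature.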
Numbers without * were called inactive; i = inactive; ? = inconclusive; . = no result shown; + = active, no number; [ ] = dose if it differs, or a comment. Unless noted, the call rests on the fitted dose curve; in most records, active means well fitted curve in the direction sought with a large enough effect; inconclusive means small, poorly fitted or top-dose-only effect, or another doubt; inactive means no such curve, though single readings can be large; an effect the other way counts as inactive or inconclusive.

SMILES | Cycloheximide cs | Pf growth 96h | Shiga inhibitor | Pf growth 48h | SARS PLpro yeast | AMA1 RON2 block
Cc1c(S(=O)(=O)N2CCOCC2)c(=O)n(C)c(=O)n1C | -2 | 29% | -4 | -1% | 0% | -1%
CCCCNC(=O)CN1C(=O)CSc2ccc(S(=O)(=O)N3CCOCC3)cc21 | . | . | . | . | . | 3%
O=C(NCc1ccc(F)cc1)C1CCC(CNS(=O)(=O)c2ccccc2)CC1 (stereo not drawn) | -5 | 27% | -5 | -15% | -1% | 1%
CC(=O)C1=C(O)C(=O)N(c2ccc(S(=O)(=O)Nc3nccs3)cc2)C1c1ccc(F)cc1 (stereo not drawn) | -4 | ? | -3 | 4% | 0% | 9%
CC1(C)CCC(=O)N2CC[C@H]3C[C@H](OC(=O)Nc4ccc(Br)cc4)C[C@@H]1[C@H]32 | 22* | 0% | 19 | 1% | 2% | 5%
CC(C)c1ccc(C(=O)NC(=S)NCc2cccnc2)cc1 | 16* | -29% | + | 10% | 12% | -1%
Cc1cc(S(=O)(=O)Nc2ccc(C(=O)NCC3(N(C)C)CCCCC3)cc2)ccc1F | . | 10µM* | . | ? | 10% | -1%
Cc1ccc(OCC(=O)NC(=S)Nc2ccc(Br)cn2)cc1C | -3 | -9% | -16 | 11% | -1% | 29%
CC1CCCCN1CCCNc1ccc(C(CC(N)=O)NC(=O)Cc2cccc3ccccc23)cc1[N+](=O)[O-] (stereo not drawn) | -2 | 2.1µM* | -13 | ? | -2% | -2%
CCC(C)/C(C)=N/NC(=O)CSc1nc2ccccc2[nH]1 (stereo not drawn) | 16 | 7% | 67* | 0% | -10% | 6%
CCN(CC)C(=O)N[C@H]1C[C@@H]2c3cccc4[nH]cc(c34)C[C@H]2N(C)C1 | -3 | 0.93µM* | -10 | ? | -1% | ?
O=C(CCc1ccccc1)N1CCN(S(=O)(=O)c2cccs2)CC1 | -4 | 24% | 3 | 7% | -1% | -3%
O=C(c1cc(-c2ccccc2)on1)N1CCc2ccccc2C1 | -1 | ? | -6 | 26% | 3% | ?
O=C(CSc1ncccc1C(=O)O)c1ccc2ccccc2c1 | 45* | i | 100* | 120% | 0% | 3%
COc1ccccc1N1C(=O)c2ccc(C(=O)Nc3ccccc3O)cc2C1=O | 11* | -4% | 19 | 1% | 1% | -12%
COC(=O)[C@@H](NC(=O)O[C@H]1C(=O)c2ccc(OC)cc2O[C@@H]1c1ccc2c(c1)OCO2)C(C)C | 23* | 29% | 0 | 34% | -12% | .
CCOC(=O)C1CCN(C(=O)c2cc(COc3ccc(OC)c4ccccc34)on2)CC1 | 43* | 2% | 82* | 12% | -13% | -9%
Cc1ccc2nc(/N=C(\N)NC(=O)NC3CCCCC3)nc(C)c2c1 | 10 | ? | 3 | ? | 0% | 5%
CCC(=O)N1CCC(C)(C(=O)NCc2ccc(F)cc2)C1 (stereo not drawn) | . | . | . | . | . | -1%
Cn1ccnc1SCC(=O)Nc1ccccc1 | -3 | 55% | 30 | 28% | -16% | 20%
Cc1cnc(NC(=O)CCCSc2nc3ccccc3s2)s1 | -3 | ? | 31 | 0% | 7% | -5%
O=C1C(C=NCCN2CCOCC2)=C(O)c2ccccc21 | 47* | ? | 84* | 14% | 5% | -7%[2.32 µM]
CCOC(=O)c1cc(-c2ccc(F)cc2)n(CC(=O)NCc2cccnc2)c1C | 0 | 2.6µM* | 2 | ? | 0% | -3%
CCC(=O)N/N=C(\C)CC(=O)Nc1ccccc1-c1ccccc1 | 1 | 20% | 21 | -16% | 4% | -6%[2.32 µM]
O=C(CSc1ncn[nH]1)c1cc2ccccc2o1 | 20* | 17% | 43 | 0% | 1% | 24%
SMILES | Cycloheximide cs | Pf growth 96h | Shiga inhibitor | Pf growth 48h | SARS PLpro yeast | AMA1 RON2 block
Cc1ccc(C)c(NC(=O)c2ccccc2C(=O)c2ccccc2)c1 | 6 | 0% | 13 | ? | -5% | .
Cc1onc(NC(=O)NC(=O)c2ccccc2F)c1Br | 21* | 18% | 37 | 30% | -7% | -4%
COCCN1C(=O)C(O)=C(C(=O)c2cccs2)C1c1ccccc1 (stereo not drawn) | 6 | 34% | 11 | 31% | 11% | 2%
CC(C)NC(=O)c1cc(C2CCCCN2C(=O)c2cc(C(C)(C)C)nn2C)on1 (stereo not drawn) | . | . | . | . | . | 15%
COC(=O)C(Cc1ccccc1)OS(N)(=O)=O (stereo not drawn) | 1 | -20% | 2 | 78% | 3% | 28%
COc1ccc2cc(CN(CCCN3CCOCC3)Cc3nnnn3C3CCCC3)c(=O)[nH]c2c1 | 6 | 5.2µM* | -5 | 10µM* | -3% | 53%
O=C(CCc1nnc(CCCc2ccccc2)o1)N1CCCCCC1 | 32* | -8% | 87* | -1% | 1% | -3%
CCCN1CCC(=O)N([C@H](CSc2ccccc2)c2ccccc2)CC1 | 24* | ? | 19 | ? | -7% | -5%
Cc1cc(C)cc(NC(=O)c2oc3ccccc3c2COc2ccccc2)c1 | -2 | -102% | 33 | ? | -7% | -3%[2.32 µM]
CCOC(=O)C1(CC)NC(c2ccco2)C2C(=O)N(CC)C(=O)C21 (stereo not drawn) | 1 | -1% | -2 | 12% | -1% | -9%
CCc1ccc(NC(=O)CSc2nc3ccccc3c(=O)n2CCCN2CCC(C)CC2)cc1 | -15 | -8% | -33 | ? | 0% | -23%
COc1cc(C=C2C(=O)NC(=O)NC2=O)ccc1OS(=O)(=O)c1ccccc1[N+](=O)[O-] | 21 | ? | 57* | 32% | -2% | -17%
Cn1c(CCN2CCN(c3ccccn3)CC2)nc2cc(NS(=O)(=O)c3ccc(Cl)cc3)ccc21 | 5 | 10µM* | -8 | 9.3µM* | 0% | -18%
Cc1ccc(-c2nn(-c3ccccc3)cc2C(=O)Nc2cccc(S(=O)(=O)NC3=NCCC3)c2)cc1 | . | . | . | . | . | 0%
CCCCC1(CO)C(=O)N(c2ccccc2)N(c2ccccc2)C1=O | 0 | 0% | 12 | 2% | 0% | -22%
O=C(OCc1ccccc1)C1=NNC2C(=O)N(Cc3ccccc3)C(=O)C12 (stereo not drawn) | -2 | 48% | -2 | 10% | -1% | 37%
COc1cc2c(cc1NC(=O)Nc1ccc(C)cc1)oc1ccccc12 | 19* | -4% | 28 | . | -19% | -20%
O=C(CSc1nccn1Cc1ccccc1)Nc1nccs1 | 37* | 10% | + | 40% | 2% | -10%
COc1ccc(C(=O)Nc2cc(=O)n(C)c(=O)n2C)cc1 | -1 | 110% | -13 | 13% | 4% | -8%
CCCCOc1ccc(CSc2nncn2N)cc1 | 31* | . | 65* | 102% | -5% | 9%
Oc1ccc(C=NC2CCCCC2)c(O)c1 | 3 | 10µM* | -2 | 9% | -3% | 5%
COc1cc(OC)cc(C(=O)N[C@H](C(=O)NCc2ccc(F)cc2)C(C)C)c1 | -2 | ? | -2 | ? | 0% | 34%
Cc1c(C(=O)N(Cc2ccccc2)C2CCS(=O)(=O)C2)oc2ccccc12 (stereo not drawn) | -1 | 0% | -2 | 14% | -2% | 11%
CCCCOc1ccc(S(=O)(=O)N2CCCCCC2)cc1 | 6 | 12µM* | 32 | -13% | -6% | 40%
